Measured values as given in PubChem BioAssay (NCATS).
Records with an inconclusive call do not appear. Calls of active or inactive are those of the source. The call rests on the fitted dose curve; in most records, active means well fitted curve in the direction sought with a large enough effect; inconclusive means small, poorly fitted or top-dose-only effect, or another doubt; inactive means no such curve, though single readings can be large; an effect the other way counts as inactive or inconclusive.

Assays:
[1] = MultiTox-Fluor Cytotoxicity Assay - LYMP1-002 - Dead Cells (AID 960); conditions: LYMP1-002 lymphoblastoid cells, dead-cell protease fluorescence; series mostly up to 46.1 µM;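 further: cells exposed to compound for 16 h at 37 °C; nearly all actives have a fitted effect of over 60% in size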
Procedure, shortened: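 Concentration-dependent increases in membrane-leaked protease activity are quantified in LYMP1-002 cells after 16 hr treatment; values are normalized against DMSO and tetraoctylammonium bromide (15 uM) controls and AC50 derived by Hill modeling.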

[2] = MultiTox-Fluor Cytotoxicity Assay - LYMP1-003 - Dead Cells (AID 961); conditions: LYMP1-003 lymphoblastoid cells, dead-cell protease fluorescence; series mostly up to 92.2 µM;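 further: cells exposed to compound for 16 h at 37 °C; nearly all actives have a fitted effect of over 70% in size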
Procedure, shortened: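 LYMP1-003 lymphoblastoid, 2500 cells/well, 5 hr settle then 16 hr cpd at 37 C; MultiTox-Fluor reagent 60 min RT; Ex/Em 485/520 dead-cell signal; norm. DMSO = 0%, 15 uM tetraoctylammonium bromide = 100%; Hill AC50.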

[3] = MultiTox-Fluor Cytotoxicity Assay - LYMP1-003 - Live Cells (AID 962); conditions: LYMP1-003 lymphoblastoid cells, MultiTox-Fluor live-cell protease fluorescence; series mostly up to 92.2 µM;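 further: cells exposed to compound for 16 hours at 37 °C; cytotoxic hits lower the live-cell protease signal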
Procedure, shortened: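 Human lymphoblastoid line LYMP1-003 in complete culture medium, treated 16 hr with titrated compounds. Viable cells quantified via cell-permeant GF-AFC substrate fluorescence; AC50 derived by Hill fitting.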

[4] = Cell Viability - LYMP1-003 - Assay at 24 hr (AID 963); conditions: LYMP1-003 lymphoblastoid cell viability; series mostly up to 92.2 µM
Procedure, shortened: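 The lymphoblastoid line was treated with titrated compounds for 24 hours, and viable cell number estimated from luciferase-based ATP luminescence.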

[5] = Cell Viability - LYMP1-003 - Assay at 40 hr (AID 964); conditions: LYMP1-003 lymphoblastoid viability; series mostly up to 92.2 µM; further: nearly all actives have a fitted effect of over 60% in size
Procedure, shortened: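 Acute toxicity is scored as a concentration-dependent loss of intracellular ATP in LYMP1-003 cells (2500/well, complete medium) after 40 hr at 37 C, measured by CellTiter-Glo luminescence; AC50 values derive from standard Hill modelling.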

[6] = Cell Viability - LYMP2-003 (AID 965); conditions: LYMP2-003 lymphoblastoid cell viability; series mostly up to 92.2 µM;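 further: cells exposed to compounds for 24 h before reading; nearly all actives have a fitted effect of over 50% in size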
Procedure, shortened: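 Human lymphoblastoid cells (2500/well) were pre-incubated 5 hr at 37 C, then exposed to compounds over a concentration range for 24 hr at 37 C. Intracellular ATP was read by CellTiter-Glo luminescence; AC50 came from Hill-equation fits.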

[7] = Cell Viability - LYMP2-004 (AID 966); conditions: LYMP2-004 lymphoblastoid cell viability, qHTS; series mostly up to 92.2 µM; further: nearly all actives have a fitted effect of over 65% in size
Procedure, shortened: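 Viable-cell number estimated from ATP luminescence (CellTiter-Glo) in 2500 human lymphoblastoid cells/well after 24 hr at 37 C with compound. AC50 fitted to the standard Hill equation.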

[8] = Cell Viability - LYMP2-005 (AID 967); conditions: LYMP2-005 lymphoblastoid cell viability; series mostly up to 92.2 µM
Procedure, shortened: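 CellTiter-Glo luminescence (cellular ATP) read-out; LYMP2-005 lymphoblastoid cells, 2500/well, 5 h pre-incubation, then 24 h compound exposure at 37 C in complete medium. Tetraoctylammonium bromide positive control; AC50 by standard Hill fit.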

[9] = Cell Viability - LYMP2-009 (AID 968); conditions: LYMP2-009 lymphoblastoid cell viability; series mostly up to 92.2 µM; further: nearly all actives have a fitted effect of over 55% in size
[10] = Cell Viability - LYMP2-011 (AID 969); conditions: LYMP2-011 lymphoblastoid cells viability; series mostly up to 92.2 µM; further: nearly all actives have a fitted effect of over 60% in size
Procedure, shortened: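 Cells seeded at 2500 per well rest 5 hr before compound addition, then incubate 24 hr at 37 C. CellTiter-Glo reagent is added for 30 min at room temperature before luminescence detection.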

Measured: outcome

COc1ccc(CCC(=O)c2c(O)cc(O[C@@H]3O[C@H](CO)[C@@H](O)[C@H](O)[C@H]3O[C@@H]3O[C@@H](C)[C@H](O)[C@@H](O)[C@H]3O)cc2O)cc1O
inactive: all assays above

C=C1C[C@]23C[C@@]1(O)CC[C@H]2[C@@]12C=C[C@H](O)[C@@](C)(C(=O)O1)[C@H]2[C@@H]3C(=O)O
not listed: [8]
inactive: all other assays above
